Structures are written as SMILES. The source made the active and inactive calls. Rule for the calls: active = hit-call score of the fitted dose curve at least 0.9, where 1 is the maximum; inactive = score below 0.9.

Read-out in the assay: CYP3A5 (gene 1577)
Put plainly: LTEA_HepaRG_CYP3A5: Life Technologies and Expression Analysis (LTEA) Assay for CYP3A5 using HepaRG (AID 2283493). To be noted: mRNA level, 48 h; actives raise or lower the signal. On the procedure:
LTEA_HepaRG is a cell based, multiplexed-readout assay that uses HepaRG, a human liver cell line, with measurements taken at 48 hours after chemical dosing on a 96-well plate.LTEA_HepaRG_CYP3A5 is one of 102 assay component(s) measured in the LTEA HepaRG cell culture assay. It is a marker of NR mediated metabolism.Data from the assay component LTEA_HepaRG_CYP3A5 was analyzed into 1 endpoint. This assay endpoint, LTEA_HepaRG_CYP3A5, was analyzed with bidirectional fitting relative to DMSO as the negative control and baseline of activity. Using a type of inducible reporter, measures of mRNA induction for gain or loss-of-signal activity can be used to understand regulation of transcription factor activity. To generalize the intended target to other relatable targets, this assay endpoint is annotated to the cyp intended target family, where the subfamily is xenobiotic metabolism.
A total of 1060 chemcials from the ToxCast library were tested in eight-point concentration-response experiments. Cell culture and cytotoxicity assays were conducted at Thermo Fisher Scientific's Custom Services facility (Madison, WI). A single lot of human HepaRG cells (Thermo Fisher Scientific, Frederick, MD) was used for the cell culture experiments. 96-well format collagen type I coated plates of human HepaRG cells were prepared using established methods. Briefly, cryopreserved HepaRG cells were thawed, plated at a density of approximately 100,000 cells/well in HepaRG Thaw, Plate, and General Purpose media (HPRG770, Thermo Fisher Scientific), and incubated for 48 hours. 0.5% DMSO was selected as vehicle control to balance the requisite need of DMSO in HepaRG cultures to maintain differentiation (for example, baseline metabolism, proportions of hepatocytes vs. cholangiocytes), while enabling further hepatic receptor pathway activation (for example, PXR and CAR) in response to chemical exposure. 48 hours after plating, the culture medium was replaced with HepaRG Serum-Free Incudtion Media. Cells were exposed to each test chemical in duplicate and maintained in CO2 incubators for another 48 hours. Chemical plates were thawed to room temperature and 200x concentrations of treatment groups were prepared. 8-point conentration-reponse curves were made with the highest exposure at 100 uM, followed by half-log dilutions, all in 0.5% DMSO. Each test plate contained variouse controls, induction positive controls (1mM phenobarbital), cytotoxicity positive controls ([…] aflatoxin B1), vehicle controls (0.5% DMSO), and total lysis controls (0.5% DMSO). Cell morphology images were taken using an Essen IncuCyte FLR automated microscope, with six 96-well plates imaged in about 24 minutes. Images were captured and exported and JPEG files. Spent culture media was transfered to black-well plates for the LDH assay, and remaining media was sorted at -80 C for later use. Cells were treated with RLT buffer and frozen until shipped for gene expression analysis. Total RNA was isolated from the cell suspension in 75 uL of Buffer RLT (Qiagen, Germantown, MD 20874) by Quintiles/Expression Analysis (Durham, NC) using a custom isolation procedure. Total RNA from each plate well was transferred to a preamplification plate. Fluidigm's 96.96 Dynamic ArrayTM (Fluidigm, Amsterdam, the Netherlands) technology was used for gene expression analyses by quantitative reverse transcription polymerase chain reaction (qRT-PCR, performed by Quintiles/Expression Analysis, Durham, NC)89. Standard TaqManTM Assays (Applied Biosystems/ThermoFisher Scientific, Foster City, CA) were used to assess the expression of 93 genes selected based on their selectivity and sensitivity to important hepatic receptors known to be modulated by environmental chemicals; importance in human hepatocyte functionality; and hepatotoxicity. […]
Usually AC50 stands for the midpoint of the concentration-response curve, whichever way the signal moves. Consider `NC(=O)N1C(=O)C(C(=O)c2cc(Cl)cs2)c2cc(F)c(Cl)cc21` (stereo not given), for which the AC50 is 13 µM (active).

`CCCOc1sc(C(=O)N2CCC(c3cc(CN)ccc3F)CC2)c(C)c1Br`: the outcome was inactive.

In the case of `Oc1cc2ccccc2c2ccccc12`, the compound was called inactive.

For the compound `CCCCCCCC(=O)O`, the outcome was inactive.

As to `CCCCCCCCCCCCc1ccccc1S(=O)(=O)O`, the outcome was inactive.

For the compound `O=[N+]([O-])c1ccc(O)cc1`, the outcome was inactive.

For the compound `COCC(C)O` (stereo not given), the outcome was inactive.

With `CCCCC(CC)COC(=O)CCCCC(=O)OCC(CC)CCCC` (stereo not given), the call was inactive.

In the case of `CCCOC(=O)c1ccc(O)cc1`, the compound was called inactive.

For the compound `CCC(C)(C)C1CCC(O)CC1` (stereo not given), the call was inactive.

`CCOC(=O)CC(O)(CC(=O)OCC)C(=O)OCC`: the compound was called inactive.

Consider `c1ccc2c(c1)Cc1ccccc1-2`, for which the call was inactive.

Consider `Nc1cccc2c(N)cccc12`, for which the call was inactive.

As to `O=C(O)c1ccccc1C(c1ccc(O)cc1)c1ccc(O)cc1`, the outcome was inactive.

On to `CCCCCCC(=O)O`, for which the outcome was inactive.

As to `CN(C)C=O`, the compound was called inactive.

With `Cc1cc(CCN2CCN(c3nsc4ccccc34)CC2)cc2c1NC(=O)CC2(C)C`, the compound was classed as inactive.

On to `CC[C@H](C)[C@@H](C(=O)O)n1sc2ccccc2c1=O`, for which the outcome was inactive.

Regarding `COc1ccc([N+](=O)[O-])cc1N`, the outcome was inactive.

With `OC1CCC(C2CCCCC2)CC1` (stereo not given), the compound was classed as inactive.

For the compound `CCCCCCCCCCCCN1CCCC1=O`, the compound was classed as inactive.

Take `CC(C)(C)c1cc(C(C)(C)C)c(O)c(C(C)(C)C)c1`: the compound was called inactive.

For `Oc1cccc(O)c1`, the result was inactive.

Consider `N#C[C@@H]1CC(F)(F)CN1C(=O)CNC1CC2CCC(C1)N2c1ncccn1` (stereo not given in full), for which the result was inactive.

In the case of `c1ccc2cc3c(ccc4ccccc43)cc2c1`, the AC50 was 7.18 µM (active).

On to `C=C(C)C(=O)OCCC(F)(F)C(F)(F)C(F)(F)C(F)(F)C(F)(F)C(F)(F)F`, for which the compound was called inactive.

As to `OC1CCCCC1`, the compound was called inactive.

Regarding `CCc1ccc(CCOc2ccc(CC3SC(=O)NC3=O)cc2)nc1` (stereo not given), the call was inactive.

Turning to `CN1CCC[C@H]1c1cccnc1`, the compound was classed as inactive.

Regarding `CC(=O)NC1(c2cccc(F)c2)CCN(CC[C@@]2(c3ccc(Cl)c(Cl)c3)CN(c3ccccc3)C(=O)CO2)CC1`, the half-maximal activity concentration (AC50) is 75 µM (active).

On to `CC(C)(C)CC(C)(C)c1ccc(O)c(-n2nc3ccccc3n2)c1`, for which the outcome was inactive.

As to `CC1=C(/C=C/C(C)=C/C=C/C(C)=C/C(=O)O)C(C)(C)CCC1`, the call was inactive.

Turning to `CCCCCCCCCCCCCCCS(=O)(=O)Oc1ccccc1`, the result was inactive.

With `COC(=O)CCCCC(=O)OC`, the compound was called inactive.

Take `CCCCCCCCC(=O)O`: the compound was called inactive.

For the compound `CC[C@H](c1ccc(O)cc1)[C@@H](CC)c1ccc(O)cc1`, the AC50 is 70.3 µM (active).

On to `Cc1oc(-c2ccccc2)nc1CCOc1ccc(C[C@H](Nc2ccccc2C(=O)c2ccccc2)C(=O)O)cc1`, for which the AC50 is 30.5 µM (active).

For the compound `c1ccc2c(c1)ccc1ccccc12`, the result was inactive.

As to `C[C@@H]1C[C@H]2[C@@H]3CCC4=CC(=O)C=C[C@]4(C)[C@@]3(F)[C@@H](O)C[C@]2(C)[C@@]1(O)C(=O)COP(=O)(O)O`, the outcome was inactive.

On to `ClC1=C(Cl)C(Cl)(Cl)C(Cl)=C1Cl`, for which the compound was classed as inactive.
